# Laboratory results reported in PubChem BioAssay (Tox21).
# “And” between values parts separate entries of the source, which are not always exact repeats. Identical values can stand only once. Values without a mark were called inactive. Results filed as inconclusive are left out. Entries that show only a call come without a potency. The source made the active and inactive calls. Unless noted, calls come from the whole dose curve; as a rule, active = well fitted curve in the direction sought with a large enough effect in the repeat runs; inconclusive = weak or mixed curves; inactive = no such curve, though single readings can be large; an effect the other way counts as inactive or inconclusive.
# Tests used:
# [1] = qHTS assay to identify small molecule antagonists of the estrogen related receptor (ERR) signaling pathway from Tox21 library - cell viability counter screen (AID 1224834); note: nearly all actives have a fitted effect of over 30% in size; note: potency is the fitted concentration of half-maximal effect
# Summary of the method: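 Counter screen run in ERR cells (2,000 cells/well): cells pre-incubated 6 h, then treated with compounds for 17.5 h at 37 C. Fluorescence was read 30 min after CellTiter-Fluor addition.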
# [2] = biological target: Luciferin 4-monooxygenase (Photinus pyralis) (UniProt P08659); assay: qHTS assay to identify small molecule inhibitors of firefly luciferase (AID 1224835); note: nearly all actives have a fitted effect of over 25% in size; note: potency is the fitted concentration of half-maximal effect
# Chain of Luciferin 4-monooxygenase (Photinus pyralis) (P08659 whole entry, looked up): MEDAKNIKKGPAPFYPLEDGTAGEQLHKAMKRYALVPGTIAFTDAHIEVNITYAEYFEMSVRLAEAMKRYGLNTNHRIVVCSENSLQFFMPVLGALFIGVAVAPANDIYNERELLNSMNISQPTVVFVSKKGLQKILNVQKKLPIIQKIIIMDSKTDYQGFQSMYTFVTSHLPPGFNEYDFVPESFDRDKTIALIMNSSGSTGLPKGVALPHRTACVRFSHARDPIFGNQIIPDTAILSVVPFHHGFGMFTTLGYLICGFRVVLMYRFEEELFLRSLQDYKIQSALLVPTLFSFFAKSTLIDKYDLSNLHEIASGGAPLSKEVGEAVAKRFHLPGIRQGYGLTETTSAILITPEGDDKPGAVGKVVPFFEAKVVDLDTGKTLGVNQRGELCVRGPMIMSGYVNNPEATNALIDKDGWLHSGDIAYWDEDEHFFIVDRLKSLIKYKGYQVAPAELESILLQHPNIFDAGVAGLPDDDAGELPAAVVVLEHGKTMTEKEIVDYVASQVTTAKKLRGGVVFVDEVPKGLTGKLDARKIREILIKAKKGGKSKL
# Summary of the method: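 Quantitative HTS format; KM concentrations of both substrates. Purified P. pyralis FLuc activity quantified from luminescence images.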
# [3] = qHTS assay to identify small molecule agonists of the constitutive androstane receptor (CAR) signaling pathway - cell viability counter screen (AID 1224836); note: nearly all actives have a fitted effect of over 45% in size
# Summary of the method: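 23 h treatment, 37 C, 5% CO2. Cell line: HepG2 stably expressing hCAR with a CYP2B6-2.2kb construct. Co-treatment: PK11195, 0.75 uM final. Read-out: CellTiter-Fluor fluorescence intensity.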
# [4] = qHTS assay to identify small molecule antagonists of the constitutive androstane receptor (CAR) signaling pathway - cell viability counter screen (AID 1224837); note: nearly all actives have a fitted effect of over 45% in size
# Summary of the method: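 CITCO at 50 nM final was added alongside compounds (15 concentrations) to double-stable hCAR/CYP2B6-2.2kb HepG2 cells. Following 23 hr at 37 C, cell viability was quantified by CellTiter-Fluor fluorescence intensity.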
# [5] = biological target: Nuclear receptor subfamily 1 group I member 3 (Homo sapiens) (UniProt Q14994); assay: qHTS assay to identify small molecule antagonists of the constitutive androstane receptor (CAR) signaling pathway (AID 1224838); note: nearly all actives have a fitted effect of over 40% in size
# Chain of Nuclear receptor subfamily 1 group I member 3 (Homo sapiens) (Q14994 whole entry, looked up): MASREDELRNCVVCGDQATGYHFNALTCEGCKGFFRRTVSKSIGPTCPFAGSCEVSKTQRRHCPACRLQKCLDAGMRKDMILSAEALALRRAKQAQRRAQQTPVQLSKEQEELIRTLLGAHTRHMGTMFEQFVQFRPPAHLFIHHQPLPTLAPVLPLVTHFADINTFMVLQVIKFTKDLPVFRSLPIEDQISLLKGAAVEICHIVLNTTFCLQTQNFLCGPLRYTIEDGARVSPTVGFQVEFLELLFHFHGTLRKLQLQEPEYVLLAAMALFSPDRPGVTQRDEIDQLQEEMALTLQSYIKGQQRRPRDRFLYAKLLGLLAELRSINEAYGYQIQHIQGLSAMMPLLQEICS
# Summary of the method: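 Inhibition of CITCO-driven (50 nM final) CYP2B6 reporter expression is measured in HepG2 cells stably carrying hCAR. Fifteen compound concentrations are applied for 24 h at 37 C, followed by luciferase luminescence.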
# [6] = qHTS assay to identify small molecule antagonists of the estrogen related receptor signaling pathway with the pleiotropic PPARgamma coactivator (PGC) from Tox21 10K library - cell viability counter screen (AID 1224840; active = well fitted cell-killing curve with a large enough effect in the repeat runs, not every such curve was filed as active; note: nearly all actives have a fitted effect of over 40% in size)
# Summary of the method: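 Readout: fluorescence intensity from CellTiter-Fluor after 30 min at 37 C/5% CO2. Preceded by 17.5 h treatment of PGC/ERR cells with DMSO-dissolved compounds, added 6 h post-seeding.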
# [7] = qHTS assay to identify small molecule antagonists of the estrogen related receptor signaling pathway with the pleiotropic PPARgamma coactivator (PGC) from Tox21 10K library (AID 1224841; call rule not given here; note: actives are mostly falling curves and most rising ones were filed inactive; nearly all actives have a fitted effect of over 50% in size)
# Summary of the method: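 One-Glo luminescence, measured after half an hour at room temperature, quantified reporter output of PGC/ERR cells. These had been plated at 2,000 per well, incubated 6 h, dosed with compounds in DMSO, then kept 18 h at 37 C.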
# [8] = qHTS assay to identify small molecule agonists of the estrogen related receptor signaling pathway with the pleiotropic PPARgamma coactivator (PGC) from Tox21 10K library (AID 1224842); note: nearly all actives have a fitted effect of over 15% in size
# Summary of the method: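 PGC/ERR reporter cells (NTP line) were seeded 2,000 per well, rested 6 h at 37 C/5% CO2, then pin-dosed with compounds in DMSO for 18 h at 37 C; luciferase read by One-Glo luminescence after 30 min at room temperature.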
# [9] = qHTS assay to identify small molecule agonists of the hypoxia (HIF-1) signaling pathway - cell viability counter screen (AID 1224844; calls by dose curve; note: nearly all actives have a fitted effect of over 50% in size)
# Summary of the method: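 In this counter screen, HRE-bla ME-180 cell viability after 17 hrs of compound exposure at 37C was read by CellTiter-Glo luminescence, multiplexed with the beta-lactamase reporter measurement.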
# [10] = qHTS assay to identify small molecule agonists of H2AX (AID 1224845; active = well fitted activation curve with a large enough effect in the signal ratio in the repeat runs, not every such curve was filed as active; the % refers to the signal ratio)
# Summary of the method: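 Wild-type CHO-K1 cells plated overnight, then exposed 3 hr at 37C to compounds at 15 concentrations (0.76% DMSO). Lysed, then HTRF anti-pH2AX(S139)-cryptate/anti-H2AX-d2 detection after 24 hr at room temperature; emissions 665 and 620 nm.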
# [11] = qHTS assay to identify small molecule agonists of the hypoxia (HIF-1) signaling pathway (AID 1224846; active = well fitted activation curve with a large enough effect in the signal ratio in the repeat runs, not every such curve was filed as active; the % refers to the signal ratio)
# Summary of the method: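 ME-180 HRE-bla reporter cells; compounds in DMSO, 17 h at 37C; read-out beta-lactamase via CCF4-AM FRET.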
# [12] = qHTS assay to identify small molecule agonists of H2AX - cell viability counter screen (AID 1224847; calls by dose curve; note: nearly all actives have a fitted effect of over 30% in size; note: potency is the fitted concentration of half-maximal effect)
# Summary of the method: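 Compounds tested at 15 concentrations were incubated 3 hr at 37C with wild-type CHO-K1 cells; cellular ATP-based luminescence (CellTiter-Glo) indicated viability.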
# [13] = qHTS assay to identify small molecule antagonists of the estrogen related receptor (ERR) signaling pathway from Tox21 library (AID 1224848); note: nearly all actives have a fitted effect of over 50% in size; note: potency is the fitted concentration of half-maximal effect
# Summary of the method: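 Tox21 10K compounds in DMSO tested for ERR pathway antagonism in NTP's ERR cell line; 18 h, 37 C exposure; ONE-Glo luminescence.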
# [14] = qHTS assay to identify small molecule agonists of the estrogen related receptor (ERR) signaling pathway from Tox21 library (AID 1224849; calls by dose curve; note: nearly all actives have a fitted effect of over 15% in size); details: ERR reporter cell line, ONE-Glo luciferase, 18 h
# Summary of the method: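 Luciferase activity in ERR pathway reporter cells served as the agonist readout; exposure lasted 18 h at 37 C, with ONE-Glo detection after 30 min at room temperature.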
# [15] = qHTS RealTime-Glo MT Cell Viability Assay in HepG2 cells - 24 hour (AID 1224867); note: nearly all actives have a fitted effect of over 50% in size
# Summary of the method: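 Cell number in HepG2 cultures estimated from NanoLuc luminescence generated by metabolic reduction of a prosubstrate by living cells. The homogeneous, nonlytic format allowed repeated reads at 0, 8, 16, 24, 32 and 40 h of compound exposure.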
# [16] = qHTS RealTime-Glo MT Cell Viability Assay in HEK293 cells - 32 hour (AID 1224868)
# Summary of the method: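 Homogeneous bioluminescent viability format in HEK293 cells (600 cells/well). Following 5 h at 37 C/5% CO2, 23 nL compound was pintooled; the signal was measured repeatedly during 40 h incubation.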
# [17] = A CellTox Green Cytotoxicity Assay to monitor cytotoxicity in HEK293 cells - 0 hour (AID 1224869); note: nearly all actives have a fitted effect of over 50% in size
# Summary of the method: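 Real-time, in one plate: 600 HEK293 cells/well with dead-cell DNA dye, pinned compound after 5 h, 37 C incubation over 40 h; viable cells give no appreciable fluorescence.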
# [18] = biological target: Thyrotropin receptor (Homo sapiens) (UniProt P16473); assay: qHTS assay to identify small molecule agonists of the thyroid stimulating hormone receptor (TSHR) signaling pathway (AID 1224843; calls by dose curve; note: nearly all actives have a fitted effect of over 45% in size)
# Chain of Thyrotropin receptor (Homo sapiens) (P16473 whole entry, looked up): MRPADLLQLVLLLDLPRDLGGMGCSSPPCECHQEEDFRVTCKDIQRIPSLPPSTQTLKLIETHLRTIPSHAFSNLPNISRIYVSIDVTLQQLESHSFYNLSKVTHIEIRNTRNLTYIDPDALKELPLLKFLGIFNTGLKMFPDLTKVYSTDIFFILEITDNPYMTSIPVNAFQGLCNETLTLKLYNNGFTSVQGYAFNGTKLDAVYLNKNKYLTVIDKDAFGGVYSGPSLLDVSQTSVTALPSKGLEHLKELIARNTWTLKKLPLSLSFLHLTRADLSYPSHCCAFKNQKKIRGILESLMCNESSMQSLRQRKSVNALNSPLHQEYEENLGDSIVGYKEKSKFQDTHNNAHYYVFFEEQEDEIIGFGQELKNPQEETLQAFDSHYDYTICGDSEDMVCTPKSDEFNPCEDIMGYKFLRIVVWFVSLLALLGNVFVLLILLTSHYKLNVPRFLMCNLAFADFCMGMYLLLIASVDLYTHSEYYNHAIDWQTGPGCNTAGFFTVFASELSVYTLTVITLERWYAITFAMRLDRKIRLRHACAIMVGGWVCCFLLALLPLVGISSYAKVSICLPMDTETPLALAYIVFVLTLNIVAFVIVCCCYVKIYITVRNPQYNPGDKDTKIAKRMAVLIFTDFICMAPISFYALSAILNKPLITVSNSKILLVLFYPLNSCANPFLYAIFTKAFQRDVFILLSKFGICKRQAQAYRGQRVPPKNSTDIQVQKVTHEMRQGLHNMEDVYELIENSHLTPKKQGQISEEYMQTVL
# Summary of the method: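 Using 15 concentrations per compound in triplicate, cAMP production was monitored in TSHR-HEK293 cells after 30 min compound incubation at RT; HTRF reagents followed, with fluorescence intensity recorded after 1 h.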
# [19] = qHTS assay to identify small molecule agonists of the estrogen related receptor signaling pathway with the pleiotropic PPARgamma coactivator (PGC) (AID 1224823)
# Summary of the method: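 Luminescence readout (One-Glo, 30 min RT) from PGC/ERR cell line treated 18 h at 37 C with pin-tool-delivered DMSO compound solutions; cells plated 6 h before dosing. Quantitative HTS format.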
# [20] = biological target: Nuclear receptor subfamily 1 group I member 3 (Homo sapiens) (UniProt Q14994); assay: qHTS assay to identify small molecule agonists of the constitutive androstane receptor (CAR) signaling pathway (AID 1224839); note: nearly all actives have a fitted effect of over 15% in size; note: potency is the fitted concentration of half-maximal effect
# Summary of the method: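 Compounds tested at 15 concentrations on HepG2 cells stably harbouring hCAR and CYP2B6-2.2kb reporter constructs, co-treated with PK11195 (0.75 uM final), 24 h at 37 C; luminescent reporter signal quantified.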
smiles,measurement,setting,value
CC1=C(/C=C/C(C)=C/C=C/C(C)=C/CO)C(C)(C)CCC1,Potency,[1],inactive
same,Potency,[2],inactive
same,Potency,[3],inactive
same,Potency,[4],inactive
same,Potency,[5],inactive
same,Potency,[6],inactive
same,Potency,[7],inactive
same,Potency,[8],inactive
same,Potency,[9],inactive
same,Potency,[10],inactive
same,outcome,[11],inactive
same,Potency,[12],inactive
same,Potency,[13],inactive
same,"activity change, positive = activation",[14]; at 92.4 µM (top of the series),-2.72% and -18.5%
same,Potency,[15],inactive
same,Potency,[16],inactive
same,Potency,[17],inactive
CC(C)Cc1ccccc1,Potency,[1],inactive
same,Potency,[2],inactive
same,Potency,[3],inactive
same,Potency,[4],inactive
same,Potency,[6],inactive
same,Potency,[18],inactive
same,Potency,[9],inactive
same,Potency,[10],inactive
same,outcome,[11],inactive
same,Potency,[12],inactive
same,Potency,[15],inactive
same,Potency,[16],inactive
same,Potency,[17],inactive
Cc1cc(O)c2c(c1)C(=O)c1cc(O)cc(O)c1C2=O,Potency,[19],inactive
same,Potency,[1],27.3 µM (active)
same,Potency,[4],inactive
same,Potency,[5],inactive
same,Potency,[20],48.6 µM (active)
same,Potency,[6],inactive
same,Potency,[7],inactive
same,Potency,[8],inactive
same,Potency,[18],inactive
same,Potency,[9],inactive
same,outcome,[11],inactive
same,Potency,[12],55.4 µM (active) and 80 µM (active)
same,Potency,[15],inactive
CN(C)c1cccc(O)c1,Potency,[1],inactive
same,Potency,[2],31.7 µM (active)
same,Potency,[3],inactive
same,Potency,[4],inactive
same,Potency,[5],inactive
same,Potency,[20],62.1 µM (active)
same,Potency,[6],inactive
same,Potency,[18],inactive
same,Potency,[10],inactive
same,outcome,[11],inactive
same,Potency,[12],inactive
same,Potency,[15],inactive
same,Potency,[16],inactive
same,Potency,[17],inactive
CS(=O)(=O)Nc1ccc([N+](=O)[O-])cc1Oc1ccccc1,Potency,[19],inactive
same,Potency,[1],30.6 µM (active)
same,Potency,[4],inactive
same,Potency,[5],inactive
same,Potency,[20],inactive
same,Potency,[7],inactive
same,Potency,[8],inactive
same,Potency,[18],inactive
same,Potency,[9],inactive
same,Potency,[10],inactive
same,Potency,[13],38.6 µM (active)
same,"activity change, positive = activation",[14]; at 42.5 µM (top of the series),-19.6%
same,"activity change, positive = activation",[14]; at 92.4 µM (top of the series),-48.5%
same,Potency,[15],inactive
same,Potency,[16],inactive
c1ccc2[nH]cnc2c1,Potency,[1],inactive
same,Potency,[2],inactive
same,Potency,[3],inactive
same,Potency,[4],inactive
same,Potency,[5],inactive
same,Potency,[20],inactive
same,Potency,[6],inactive
same,Potency,[9],inactive
same,Potency,[10],inactive
same,outcome,[11],inactive
same,Potency,[12],inactive
same,Potency,[16],inactive
same,Potency,[17],inactive
CC(=O)Nc1ccc(C(=O)O)cc1,Potency,[1],inactive
same,Potency,[2],inactive
same,Potency,[3],inactive
same,Potency,[4],inactive
same,Potency,[5],inactive
same,Potency,[20],inactive
same,Potency,[6],inactive
same,Potency,[18],inactive
same,Potency,[10],inactive
same,outcome,[11],inactive
same,Potency,[16],inactive
same,Potency,[17],inactive
CCc1ccccc1O,Potency,[1],inactive
same,Potency,[2],inactive
same,Potency,[3],inactive
same,Potency,[4],inactive
same,Potency,[5],inactive
same,Potency,[20],inactive
same,Potency,[6],inactive
same,Potency,[18],inactive
same,Potency,[9],inactive
same,Potency,[10],inactive
same,outcome,[11],inactive
same,Potency,[12],inactive
same,Potency,[16],inactive
same,Potency,[17],inactive
CC(C)(CO)COC(=O)C(C)(C)CO,Potency,[1],inactive
same,Potency,[2],inactive
same,Potency,[3],inactive
same,Potency,[4],inactive
same,Potency,[5],inactive
same,Potency,[20],inactive
same,Potency,[6],inactive
same,Potency,[7],inactive
same,Potency,[8],inactive
same,Potency,[18],inactive
same,Potency,[10],inactive
same,outcome,[11],inactive
same,Potency,[13],inactive
same,"activity change, positive = activation",[14]; at 92.4 µM (top of the series),2.22% and 0.644%
same,Potency,[15],inactive
same,Potency,[16],inactive
same,Potency,[17],inactive
